Laboratory results taken from PubChem BioAssay (Tox21).
Unmarked numbers belong to inactive results. Active and inactive are the calls of the source. The call rests on the fitted dose curve; in most records, active means well fitted activation curve with a large enough effect in the repeat runs; inconclusive means weak or mixed curves; inactive means flat fitted curve, though single readings scatter.

Test: A CellTox Green Cytotoxicity Assay to monitor cytotoxicity in HepG2 cells - 0 hour (AID 1224882); further: nearly all actives have a fitted effect of over 35% in size
Conditions: CellTox Green fluorescence; series mostly up to 76.8 µM; cytotoxicity: at the top concentration
Source text: National Center for Advancing Translational Sciences [NCATS]
NIH Chemical Genomics Center [NCGC]
U.S. Environmental Protection Agency [EPA]
National Institutes of Environmental Health Sciences [NIEHS]
National Toxicology Program [NTP]
Cell-based models are critical for drug discovery. Determining the natural cytotoxic effects resulting from test compounds is an essential research activity. A CellTox Green Cytotoxicity Assay to monitor cytotoxicity in real time of continues cell culture during 40 hours of the compound treatment was used to screen Tox21 10K library compounds in HepG2 cells. CellTox Green Cytotoxicity Assay is a nonlytic, homogeneous, biofluorescent method to measure cytotoxicity in cell culture after experimental manipulation. The assay system uses a proprietary asymmetric cyanine dye that is excluded from viable cells but preferentially stains the dead cell's DNA. […] Viable cells produce no appreciable increases in fluorescence. Therefore, the fluorescence signal produced by the binding interaction with dead cell DNA is proportional to cytotoxicity.
The mixture of HepG2 cell suspension and reagents were dispensed at 600cells/6 ul/well in 1536-well tissue culture treated black solid bottom plates using a Multidrop dispenser. After the assay plates were incubated at a 37 C/5% CO2 incubator for 5 hours, 23 nL of compounds dissolved in DMSO, positive and negative controls was transferred to the assay plate by a pintool work station. The plates were incubated at 37 C for 40 hours. The fluorescence intensity were measured at 0h, 8h, 16h, 24h, 32h and 40h time points using ViewLux plate reader during compound treatment.
On the % scale 0 is the no-effect control and ±100 the full control effect.

Row | Structure (SMILES) | cytotoxicity | Potency
1 | O=S1(=O)OC(c2cc(Br)c(O)c(Br)c2)(c2cc(Br)c(O)c(Br)c2)c2ccccc21 | -10.4% | –
2 | Cc1cc(=O)[nH]o1 | 1.54% | –
3 | Nc1nc(=S)[nH][nH]1 | -1.1% | –
4 | O=C(O)C1(c2ccc3c(c2)OC[C@H](Cc2ccc(-c4ccccc4)cc2)[C@H]3O)CCCC1 | 0.0321% | –
5 | CCOC(=O)CBr | 4.15% | –
6 | BrCCCCBr | 1.74% | –
7 | CCC(COC(=O)c1cc(OC)c(OC)c(OC)c1)(c1ccccc1)N(C)C (stereo not given) | -8.96% [at 35.3 µM] | –
8 | CCCN(CC1CC1)c1c([N+](=O)[O-])cc(C(F)(F)F)cc1[N+](=O)[O-] | 2.39% | –
9 | CC(C)(OO)c1ccccc1 | -3.96% | –
10 | CCCC(Cn1cncn1)c1ccc(Cl)cc1Cl (stereo not given) | -0.267% | –
11 | O=C1CN=C(c2ccccc2)c2cc(Cl)ccc2N1CC1CC1 | -0.629% | –
12 | CCCCCCCCCCOC(=O)c1ccccc1C(=O)OCCCCCCCCCC | -1.19% | –
13 | O=[Se]=O | 2.24% [at 35.3 µM] | –
14 | CN1[C@@H]2CC[C@H]1CC(OC(=O)c1cc(Cl)cc(Cl)c1)C2 (stereo not given in full) | 0.818% [at 35.3 µM] | –
15 | C=CCC1([C@H](C)CCC)C(=O)NC(=O)NC1=O | 2.28% | –
16 | Cn1cc[n+](C)c1 (tested in a mixture with another compound) | 2.68% | –
17 | O=[N+]([O-])c1ccc(F)c([N+](=O)[O-])c1 | -1.41% | –
18 | C=CC[C@]1(O)CC[C@H]2[C@@H]3CCC4=CC(=O)CCC4=C3C=C[C@@]21C | 0.272% [at 35.3 µM] | –
19 | Nc1ccc([N+](=O)[O-])cc1[N+](=O)[O-] | -1.29% | –
20 | COc1nn(CSP(=S)(OC)OC)c(=O)s1 | 2.6% | –

Row | Structure (SMILES) | cytotoxicity | Potency
21 | COC1=CC(=O)O[C@@H](CCc2ccccc2)C1 | -4.93% | –
22 | C=CCOC(C)=O | 1.99% | –
23 | CCCCCCC#N | -1.48% | –
24 | [O-][Cl+]O | 0.458% | –
25 | Cc1ccccc1CCl | 6.94% | –
26 | O=C1C(=O)c2cccc3cccc1c23 | -0.211% | –
27 | O=S(=O)(Cl)c1ccccc1 | -9.62% | –
28 | C=CC(=O)OC(C)(C)C | -3.32% | –
29 | C=COC(C)=O | 3.77% | –
30 | CC1(C)[C@H](C=C(Cl)Cl)[C@@H]1C(=O)O[C@@H](C#N)c1cccc(Oc2ccccc2)c1 | -3.46% | –
31 | ClCc1ccccc1 | 0.0513% | –
32 | O=NN1CCNCC1 | -0.357% | –
33 | CC(Cl)C(C)Cl (stereo not given) | -6.39% | –
34 | NS(=O)(=O)C(F)(F)C(F)(F)C(F)(F)C(F)(F)C(F)(F)C(F)(F)C(F)(F)C(F)(F)F | -5.33% | –
35 | ClCc1cccc(Cl)c1 | -5.59% [at 35.3 µM] | –
36 | Cn1sc(Cl)cc1=O | -4.6% | –
37 | [CH3][Sn]([CH3])([Cl])[Cl] | – | inactive
38 | CC(C)N(C(=O)COc1nnc(C(F)(F)F)s1)c1ccc(F)cc1 | -12.2% | –
39 | Clc1ccc(C(OCCN2CCCCC2)c2ccccc2)cc1 (stereo not given) | -0.279% [at 35.3 µM] | –
40 | COP(=O)(OC)O/C(=C/Cl)c1cc(Cl)c(Cl)cc1Cl | 0.358% | –
